Screens as filed in PubChem BioAssay.
Only some compounds are listed: those with a hit (about 6% of all), similar ones and a draw of the others.
DRD3 agonist: D3 dopamine receptor (human) agonism | D3R DiscoveRx beta-arrestin cells, luminescence, 90 min | P35462 | max activation, % | AID 652048 | 0.58% of 410,000 active; in the data active = max activation above about 30%; note: 0% is about no effect
Target sequence (P35462 whole entry, looked up): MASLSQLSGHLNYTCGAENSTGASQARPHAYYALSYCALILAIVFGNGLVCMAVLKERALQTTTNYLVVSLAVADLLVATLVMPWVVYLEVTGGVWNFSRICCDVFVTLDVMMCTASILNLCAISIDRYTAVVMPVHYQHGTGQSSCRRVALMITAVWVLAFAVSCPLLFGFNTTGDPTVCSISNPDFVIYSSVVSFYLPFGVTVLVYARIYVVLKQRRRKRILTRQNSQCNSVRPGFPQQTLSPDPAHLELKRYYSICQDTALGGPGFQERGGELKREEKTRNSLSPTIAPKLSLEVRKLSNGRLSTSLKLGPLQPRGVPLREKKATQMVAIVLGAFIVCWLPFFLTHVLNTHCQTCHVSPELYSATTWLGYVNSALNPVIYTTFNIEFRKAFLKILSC
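Agonist mode: compounds and dopamine controls were applied to plated cells for 90 min at 37 degrees C after an overnight attachment at 1500 cells/well. Luminescent read-out followed 30 - 60 minutes at room temperature with DiscoveRx detection reagent.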
D1 antagonist: blocks dopamine activation of the human D1 receptor; P21728; HEK293 TREx D1 cells, calcium flux, dopamine EC80; stronger effect = lower value; activity change, negative = inhibition, % at 10 µM; 3.2% of 360,000 active; in the data active = activity change below about -30%; note: % is set by controls: 0 for no effect and ±100 for the full control effect
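Antagonism measured as reduced calcium response to an EC80 dopamine addition following 180 s compound pre-read; cells were inducible HEK293 Trex D1 plated overnight at 30 C, read kinetically at 1 cycle/sec.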
D1 potentiator: potentiators of human D1 dopamine receptor; HEK293 TREx D1 cells, calcium flux, dopamine EC20 potentiation; potentiation, % at 10 µM; P21728; 0.036% of 360,000 active; in the data active = potentiation above about 30%; note: 0% is about no effect
Chronic BCR inh: chronic active BCR signaling inhibition; ABC-DLBCL IkBa-CBG/CBR reporter, luminescence ratio, 4 h; Potency, µM (highest dose often 46.1 µM), for the others: at the top dose activity change, negative = inhibition, most hits filed as inhibitors; 0.05% of 340,000 active; active = well fitted inhibition curve with a large enough effect in the signal ratio, with a control signal flat, not every such curve was filed as active; inconclusive = small, poorly fitted or top-dose-only effect, or effect the other way, or a change in a side signal; the % refers to the signal ratio;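 note: potency is the fitted concentration of half-maximal effect; plate controls were basal doxycycline-induced cells for no effect and cells given 10 µM MG132 for full effect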
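Compounds up to 46 uM were incubated four hours with TMD8 cells whose green CBG68 luciferase is fused to IkappaBalpha; red CBR luminescence normalised the signal, and concentration-effect curves were fitted to fusion, red and ratio data.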
DRD3 antagonist: antagonists of human D3 dopamine receptor. D3R cells, DiscoveRx beta-arrestin luminescence, antagonist mode; stronger effect = lower value. max response, negative = inhibition, %. AID 652054. 2.5% of 360,000 active. P35462; in the data active = max response below about -50%; inconclusive = no clear call, values can overlap the other calls; note: % is set by controls: 0 for no effect and ±100 for the full control effect
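Cells expressing the human receptor were seeded at 1500 cells/well, incubated overnight at 37 degrees C in 5% CO2, then exposed to library compounds with dopamine controls for 90 minutes at 37 degrees C before luminescent detection.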
D1 agonist: activates the human D1 dopamine receptor. 1% of 360,000 active. activation, % at 2 µM. HEK293 T-REx D1 cells, calcium flux, agonist mode; in the data active = activation above about 30%; note: 0% is about no effect
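Agonism was scored from calcium flux recorded over 180 s (1 read/s) after pintool compound addition, following a 10-cycle baseline. Cells were inducible force-coupled HEK293 TREx D1, plated overnight at 30 C and loaded with no-wash calcium dye.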
* hit, by the source's call; u = inconclusive; x = not tested or not shown.

SMILES | DRD3 agonist | D1 antagonist | D1 potentiator | Chronic BCR inh | DRD3 antagonist | D1 agonist
O=C(c1ccccc1)N1CCN(Cc2ccccc2)CC1 | -31.8 | -53.5* | -5.0 | -14.1% | u | 0.1
Cc1[nH]c2ccccc2c1/C=N/NC(=O)c1cc(-c2ccccc2)n[nH]1 | -15.7 | -3.0 | -2.9 | -4.5% | 0.7 | 1.0
CC(=O)Nc1cccc(Oc2nc(NC(C)C)nc3cc(-c4ccccc4)sc23)c1 | -10.5 | x | x | x | 24.0 | x
Nc1nc(Sc2ccc([N+](=O)[O-])c3nonc23)c2[nH]cnc2n1 | -11.0 | x | x | x | -59.8* | x
COc1ccc(CNc2oc(COc3ccc(Cl)cc3)nc2C#N)cc1 | 2.0 | -30.0* | -7.0 | -23.3% | 2.1 | 3.9
O=C(COc1cc(F)ccc1[N+](=O)[O-])N1N=C(c2cccs2)CC1c1ccco1 (stereo not given) | -1.5 | 12.2 | 2.5 | 4.6% | -54.9* | 6.2
Cc1ccc(S(=O)(=O)NCCc2nnc3ccc(SCc4ccc(F)cc4)nn23)cc1 | -0.9 | -7.4 | -3.6 | x | x | -0.9
CC(=O)Nc1ccc(CN(C)c2c(C)nc3ccc(C(=O)Nc4ccc(Cl)c(Cl)c4)cn23)cc1 | -16.5 | x | x | x | -15.3 | x
CN1CCN(C(=O)c2ccc(COc3cc(Cl)ccc3Cl)o2)CC1 | -17.0 | 11.3 | -5.8 | u | -23.3 | 4.0
O=C(Cc1c[nH]c2ccccc12)Nc1cccc(S(=O)(=O)N2CCCCC2)c1 | x | -30.3* | -8.1 | -7.9% | x | -0.1
COc1ccc(N/C(N)=N/c2nc(C)cc(C)n2)cc1 | 1.6 | x | x | x | 17.5 | x
O=C(CCN1CCCCCC1)Nc1ccc(F)cc1 | -37.1 | 1.0 | 0.7 | -1.2% | -83.6* | 12.9
COc1ccc(C(CNC(=O)c2ccc(-n3cnnn3)cc2)N2CCOCC2)cc1 (stereo not given) | -4.4 | -47.0* | -8.1 | u | 0.0 | 0.9
N#CC(=Nc1ccccc1)c1ccccc1 | 0.7 | x | x | x | 5.1 | x
O=C(NC(c1ccc(Cl)cc1)c1ccsc1)C1CCN(CCOc2ccc(Cl)cc2)CC1 (stereo not given) | -15.9 | x | x | x | -84.3* | x
O=C(NCc1n[nH]c(=S)n1Cc1ccccc1)c1ccc(Cl)cc1Cl | -2.4 | -31.4* | -0.3 | -2.4% | -5.1 | 4.5
CCc1nc2c(OCc3c(C)noc3C)cccn2c1N(C=O)Cc1ccc(OC)cc1 | 8.0 | x | x | x | 116.0 | x
COc1cc([N+](=O)[O-])cc(/C=N/NC(=O)C(O)(c2ccccc2)c2ccccc2)c1O | -29.0 | -24.5 | -2.5 | -1.1% | -54.7* | -1.6
O=C(N[C@@H](Cc1ccc(O)cc1)C(=O)O)c1ccc(C(F)(F)F)cc1 | 44.4* | 5.4 | -0.1 | 7.7% | 0.0 | -1.9
CCN(CC)C(=O)c1cccc(-c2csc(C(C)(O)c3ccc(F)c(F)c3)n2)c1 (stereo not given) | 2.0 | x | x | x | 0.0 | x
COCCCn1cc(C(=O)c2cc(Br)ccc2O)cc(C#N)c1=O | -17.0 | -7.5 | -4.5 | 1.2% | -20.4 | 5.5
O=C(Cn1c(=O)oc2cc(S(=O)(=O)NCc3ccccc3)ccc21)NCc1ccccc1Cl | 3.0 | -5.7 | -3.8 | u | x | 18.4
COc1ccccc1Cn1c(C)c(C(=O)NCCC#N)sc1=O | 4.0 | x | x | x | -1.8 | x
Cc1ccc(C(NC(=O)C2CCN(CCOc3ccc(Cl)cc3)CC2)c2ccccn2)cc1 (stereo not given) | -12.3 | x | x | x | -94.5* | x
O=C(Cc1ccccc1)NCC(=O)N1CCN(c2ccc(F)cc2)CC1 | 2.9 | x | x | x | 6.1 | x
CC(C)N1C(=O)S/C(=C/c2ccc3c(c2)n(C)c(=O)n3C)C1=O | 14.8 | 2.4 | -3.1 | u | 33.8 | -0.6
Cc1cc(NS(=O)(=O)c2ccc(NC(=O)COc3c(C)ccc(C)c3C)cc2)nc(C)n1 | -4.5 | -23.0 | 3.5 | x | x | -1.2
Cc1ccccc1C(=O)NC1CC2CCCC(C1)N2Cc1ccc(Cl)cc1 (stereo not given) | -18.7 | -73.0* | -8.6 | 9.7% | -96.9* | 1.0
CC(C)Cn1c(-c2ccco2)nc2c(c(=O)c3ccccc3n2C)c1=O | x | -17.0 | -5.0 | 0.2% | x | 6.4
